Reference: PubChem BioAssay AID1851 (National Center for Advancing Translational Sciences (NCATS), 2009)
“And” between values parts separate entries of the source, which are not always exact repeats. Identical values can stand only once. In all, about 16,000 compounds went through this assay and about 4,000 (25%) were called active. Roughly 26% stayed inconclusive and do not appear here. Calls come from the whole dose curve; as a rule, active = well fitted curve in the direction sought with a large enough effect; inconclusive = small, poorly fitted or top-dose-only effect, or effect the other way; inactive = no such curve, though single readings can be large or run the other way. These entries were drawn from the full list. The source holds several records for some structures; these can differ, active in one and inactive in another.

What follows are compounds tested against Cytochrome P450 2C9 (Homo sapiens) (UniProt P11712) (assay: Cytochrome panel assay with activity outcomes). Conditions: recombinant CYP, pro-luciferin dealkylation, luminescence, p450-cyp2c9; series mostly up to 57.1 µM; activity, negative = inhibition: at the top concentration.
% is set by controls: 0 for no effect and ±100 for the full control effect.

Chain of Cytochrome P450 2C9 (Homo sapiens) (P11712 whole entry, looked up): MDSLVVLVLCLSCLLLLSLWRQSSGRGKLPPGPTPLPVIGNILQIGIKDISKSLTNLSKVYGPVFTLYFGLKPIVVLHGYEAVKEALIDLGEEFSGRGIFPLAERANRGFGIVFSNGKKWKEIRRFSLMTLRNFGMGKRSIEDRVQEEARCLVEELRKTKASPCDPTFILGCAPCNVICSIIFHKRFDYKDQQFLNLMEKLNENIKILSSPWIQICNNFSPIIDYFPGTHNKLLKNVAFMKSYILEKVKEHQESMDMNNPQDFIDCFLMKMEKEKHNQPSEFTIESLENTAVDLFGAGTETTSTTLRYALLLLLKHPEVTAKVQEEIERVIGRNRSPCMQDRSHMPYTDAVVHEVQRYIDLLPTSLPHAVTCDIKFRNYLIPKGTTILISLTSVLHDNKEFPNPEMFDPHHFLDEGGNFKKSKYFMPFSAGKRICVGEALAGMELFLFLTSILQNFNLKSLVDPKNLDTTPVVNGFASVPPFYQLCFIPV

Structure (SMILES) | activity, negative = inhibition | AC50
CC(C)CN1CC2(CCN(C(=O)c3ccncc3)CC2)C1 | -1.27% (inactive) | –
CCOC(=O)c1ncn2c1CN(C)C(=O)c1cc(F)ccc1-2 | 0.585% (inactive) | –
CCN(CCCl)Cc1ccccc1Br | 16.2% (inactive) | –
CC(C)CN1CC2(CCN(C(=O)Oc3ccccc3)CC2)C1 | 8.52% (inactive) | –
CC(=O)NCCc1c[nH]c2ccccc12 | 4.14% (inactive) | –
N[C@@H]1C=CC=C(C(=O)O)C1 | 8.11% (inactive) | –
CC(C)CCn1c(N)c(C(=O)NCc2cccs2)c2nc3ccccc3nc21 | – | 10 µM (active)
O=c1cc(-c2ccc(O)cc2)oc2cc(O)cc(O)c12 | -49.1% [at 25.6 µM] (inactive) | –
Nc1ncnc2c1ncn2[C@@H]1O[C@@H](COP(=O)(O)CP(=O)(O)OP(=O)(O)O)[C@H](O)[C@@H]1O | inactive | –
CC(=O)C1=C(O)[C@@H]2[C@@H]3c4c[nH]c5cccc(c45)C[C@@H]3C(C)(C)N2C1=O | – | 31.6 µM (active)
CN1C(=O)CCS(=O)(=O)[C@H]1c1ccc(Cl)cc1 | 2.23% (inactive) | –
N[C@@H](Cn1ccc(=O)n(Cc2ccc(C(=O)O)cc2)c1=O)C(=O)O | -13.2% (inactive) | –
CCCN1CCC[C@H](c2cccc(C#N)c2)C1 | 8.91% (inactive) | –
COc1cc2c(cc1OC)[C@@]13CCN4C=C5CCO[C@H]6CC(=O)N2[C@@H]1[C@@H]6[C@H]5C[C@H]43 | -3.46% [at 11.4 µM] (inactive) | –
CCN1C[C@@]2(COC)[C@H]3[C@@H](OC)[C@H]4C1[C@@]3([C@H](OC)C[C@@H]2O)[C@H]1C[C@@]2(O)[C@@H](OC(=O)c3ccccc3)[C@@H]1[C@@]4(OC(C)=O)[C@H](O)[C@@H]2OC | 5.31% [at 25.6 µM] (inactive) | –
Cc1cccc([C@H](C)c2cnc[nH]2)c1C | – | 0.2 µM (active)
O=P(O)(O)C(Cl)(Cl)P(=O)(O)O | -14.4% (inactive) | –
CCC(=O)Nc1ccc(N2CCN(CC)CC2)c(Cl)c1 | -6.79% (inactive) | –
Cc1nc2ccccc2c(=O)n1-n1cnnc1 | -22.4% (inactive) | –
CNCCc1c[nH]c2ccc(O)cc12 | -5.29% (inactive) | –
O=C(O)[C@H]1[O][Sb][O][C@@H](C(=O)O)C1O (stereo not given in full) | 14.9% [at 11.4 µM] (inactive) | –
O=C1C[C@@H](c2ccc(O)cc2)Oc2cc(O)cc(O)c21 | -29% [at 25.6 µM] (inactive) | –
COc1ccc2c3c1O[C@@H]1C(=O)CC[C@@]4(O)[C@@H](C2)N(CC2CC2)CC[C@]314 | -7.27% (inactive) | –

Structure (SMILES) | activity, negative = inhibition | AC50
CCCCc1nc2ccccc2c(=O)n1-c1ccc(Cl)cc1[N+](=O)[O-] | -8.02% (inactive) | –
CCCCC1(CCCC)C(=O)NC(=Nc2cccc(C)c2)NC1=O | – | 5.01 µM (active)
CC(C)c1nccn1Cc1ccc(Cl)cc1Cl | -23.6% [at 11.4 µM] (inactive) | –
NC[C@@H](Cc1ccccc1)P(=O)(O)O | 22.3% [at 11.4 µM] (inactive) | –
CCCCCCCCC(=O)NCc1ccc(O)c(OC)c1 | – | 3.16 µM (active)
Fc1ccc(C(OCCN2CCN(C/C=C\c3ccccc3)CC2)c2ccc(F)cc2)cc1 | – | 7.94 µM (active)
Clc1ccc(C(c2ccc(Cl)cc2)n2cc[n+](C[C@@H](OCc3ccc(Cl)cc3Cl)c3ccc(Cl)cc3Cl)c2)cc1 | – | 31.6 µM (active)
c1cncc([C@@H]2CCCCN2)c1 | inactive | –
CCN1C[C@]2(C)CC[C@@H](O)[C@]34[C@@H]5CC6[C@@H](OC)C[C@@](O)([C@H]5[C@@H]6O)[C@@H](C[C@@H]23)[C@H]14 | 8.37% (inactive) | –
Cc1ccc(S(=O)ON2CCC(C(=O)O)(c3ccccc3)CC2)cc1 (stereo not given) | 4.74% [at 11.4 µM] (inactive) | –
NCCc1ccc(O)cc1 | 3.64% (inactive) | –
C[N+](C)(C)CC#CCN1CCCC1=O | inactive | –
COC(=O)[C@@H]1c2cc3c(c(O)c2[C@@H](O)C[C@]1(C)O)C(=O)c1c(O)cc2c(c1C3=O)O[C@H]1O[C@@]2(C)[C@@H](O)[C@H](N(C)C)[C@H]1O | -12.9% [at 11.4 µM] (inactive) | –
CCOP(=O)(OCC)C(NC(C)=O)C(Cl)(Cl)Cl (stereo not given) | -14% (inactive) | –
O=C(Oc1ccccc1)N1CCC[C@@]2(CCN(C(c3ccccc3)c3ccccc3)C2)C1 | -10.2% (inactive) | –
O=C1CCCN1CC#CCN1CCCC1 | – | 2 µM (active)
Clc1cc(I)cc(Cl)c1NC1=NCCN1 | 8.41% (inactive) | –
C=C(CC1(C(C)NP(=O)(c2ccccc2)c2ccccc2)CC1)c1ccccc1 (stereo not given) | – | 7.94 µM (active)
NS(=O)(=O)c1cc([C@@]2(O)NC(=O)c3ccccc32)ccc1Cl | -0.302% [at 25.6 µM] (inactive) | –
C=C1[C@@H]2C[C@@]3([C@H]1O)[C@H]1C[C@@H]4[C@@]5(C)CC[C@H](O)[C@]4([C@H]1N(CC)C5)[C@H]3C[C@H]2O | -10.8% [at 25.6 µM] (inactive) | –
O=C(O)CP(=O)(O)c1ccc(Cl)cc1 | 2.66% (inactive) | –
CNC(=O)Oc1ccc2c(c1)[C@@]1(C)CCN(C)[C@@H]1N2C | 28.3% [at 25.6 µM] (inactive) | –
CC(=O)O[C@H]1CC[C@@]2(C)[C@@H](CC[C@H]3[C@H]2CC(=O)[C@@]2(C)[C@@H]3C[C@H]3CC(C)=CC(=O)[C@H]32)C1 | -10.2% [at 11.4 µM] (inactive) | –

Structure (SMILES) | activity, negative = inhibition | AC50
O[C@@H](c1cc(-c2ccccc2)nc2c1ccc1ccccc12)[C@@H]1CCCCN1 | -8.99% [at 11.4 µM] (inactive) | –
O=C(CNS(=O)(=O)c1ccc(Br)s1)N1CCC2(CC1)OCCO2 | – | 11.2 µM (active)
CN1C[C@H](C(=O)N[C@@]2(C)O[C@@]3(O)[C@H]4CCCN4C(=O)[C@@H](Cc4ccccc4)N3C2=O)C=C2c3cccc4[nH]cc(c34)C[C@@H]21 | -17.2% [at 11.4 µM] (inactive) | –
C=CCn1c(O)c(C(C)=NCCCN2CCOCC2)c(=O)[nH]c1=O | -27.5% (inactive) | –
CC(C)(C)c1cc(C=C(C#N)C#N)cc(C(C)(C)C)c1O | – | 0.0316 µM (active)
CCOC(=O)c1ncn2c1[C@H]1CCCN1C(=O)c1cc(OC)ccc1-2 | 15.1% (inactive) | –
CN1C(=O)COc2c(C(=O)N[C@@H]3CN4CCC3CC4)cc(Cl)cc21 | -4.86% (inactive) | –
Ic1ccccc1CN[C@@H]1C2CCN(CC2)[C@H]1C(c1ccccc1)c1ccccc1 | -10.7% (inactive) | –
Cc1ccc(C(=O)C2C(=O)c3ccccc3C2=O)cc1 | – | 2.24 µM (active)
CS(=O)c1ccc(-c2nc(-c3ccc(F)cc3)c(-c3ccncc3)[nH]2)cc1 (stereo not given) | – | inactive and 2 µM (active)
C[C@](N)(CCP(=O)(O)O)C(=O)O | 7.57% (inactive) | –
c1ccc2cc(CC3=NCCN3)ccc2c1 | 17.4% (inactive) | –
NCC[C@H](O)C(=O)N[C@H]1C[C@@H](N)[C@@H](O[C@H]2O[C@@H](CN)[C@@H](O)[C@@H](O)[C@@H]2N)[C@@H](O[C@H]2O[C@@H](CO)[C@@H](O)[C@@H]2O)[C@@H]1O | -2.49% [at 25.6 µM] (inactive) | –
CC(C)(C)C(=O)CP(=O)(O)O | 9.42% [at 11.4 µM] (inactive) | –
N=C(N)SCc1ccc(Cl)c2ccccc12 (tested in a mixture with another compound) | 9.59% [at 11.4 µM] (inactive) | 3.98 µM (active)
CN(C)CCCc1c[nH]c2ccccc12 | -1.95% [at 11.4 µM] (inactive) | –
Cc1c([C@@H](C)[C@H]2NC[C@H](C)C[C@@H]2O)ccc2c1C[C@@H]1[C@H]2CC=C2C[C@@H](O)CC[C@@]21C | 2.85% [at 11.4 µM] (inactive) | –
C#CCN[C@@H](C)Cc1ccccc1 | 11.2% (inactive) | –
CO[C@@H]1CC=C2CCN3CCC4=C(CC(=O)OC4)[C@]23C1 | 11.3% (inactive) | –
CCCCn1c(O)c(C(CC)=NCc2ccc(F)cc2)c(=O)[nH]c1=O | – | 3.55 µM (active)
C=C(C)CN1CC[C@@]23c4c5ccc(O)c4O[C@H]2c2[nH]c4ccccc4c2C[C@]3(O)[C@@H]1C5 | -16.9% (inactive) | –
COc1ccc2c(c1)CCC1[C@@H]2CCC2(C)[C@@H](NCCCCCCN3C(=O)C=CC3=O)CC[C@@H]12 (stereo not given in full) | 5.58% (inactive) | –
O=C(c1ccccc1)[C@H]1[C@H](c2ccccc2[N+](=O)[O-])N1C1CCCCC1 (stereo not given in full) | -9.93% [at 11.4 µM] (inactive) | –

Structure (SMILES) | activity, negative = inhibition | AC50
CC[C@H](C)C(=O)O[C@@H]1[C@H](O)[C@@H]2[C@H](CN3C[C@@H](C)CC[C@@H]3[C@@]2(C)O)[C@@H]2C[C@@]34O[C@@]5(O)[C@@H](OC(=O)[C@](C)(O)CC)CC[C@@]3(C)[C@H]5[C@H](OC(C)=O)[C@@H](OC(C)=O)[C@H]4[C@]12O | 23.1% [at 25.6 µM] (inactive) | –
CCN1C[C@]2(COC)CC[C@H](O)[C@@]34[C@@H]5C[C@H]6[C@@H](OC)[C@H]5[C@](O)(C[C@@H]6OC)[C@@](O)([C@@H](OC)[C@H]23)[C@@H]14 | -3.36% [at 25.6 µM] (inactive) | –
c1ccc([C@H]2CNCc3ccccc32)cc1 | inactive | –
c1cc(CCN2CCCCC2)ccn1 | 3.53% [at 11.4 µM] (inactive) | –
C=C(C)[C@H]1CN[C@H](C(=O)O)[C@@H]1CC(=O)O | 13.2% (inactive) | –
COC(=O)c1cc2c(cn1)[nH]c1ccccc12 | inactive | –
C#C[C@@]1(O)CC[C@@H]2[C@@H]3CCC4=CC(=O)CC[C@@]4(C)[C@H]3CC[C@]21C | 6.31% [at 25.6 µM] (inactive) | –
NC1=Nc2ccccc2Oc2ccccc21 | -32.7% (inactive) | –
CCC(=Nc1cc(OC)ccc1OC)c1c(O)[nH]c(=O)[nH]c1=O | -27.4% (inactive) | –
COc1ccc(C[C@@H]2NC[C@H](O)[C@@H]2OC(C)=O)cc1 | 2.29% [at 25.6 µM] (inactive) | –
O=C(O)C(O)(c1ccc(-c2ccccc2)cc1)c1ccc(-c2ccccc2)cc1 | – | 3.16 µM (active)
O=C(Nc1cccc(C(F)(F)F)c1)c1cccn(Cc2ccc3c(c2)OC(F)(F)O3)c1=O | – | 3.16 µM (active)
CN1CCC2(CC1)CCN(C(=O)Oc1ccccc1)CC2 | 2.84% (inactive) | –
NCCCNCCSP(=O)(O)O | -9.99% (inactive) | –
O=C(Oc1ccccc1)N1CCC2(CCCN(Cc3ccccc3)C2)CC1 | -8.8% (inactive) | –
C[C@@]12CC[C@H]3[C@@H](CCC4=C(O)C(=O)CC[C@]43C)[C@H]1CCC2=O | 8.16% (inactive) | –
NC(N)=NCCC[C@H](N)C(=O)O | -4.67% (inactive) | –
CSCC[C@@H](N)P(C)(=O)O | 21.1% [at 11.4 µM] (inactive) | –
NCCSC(c1ccccc1)c1ccccc1 | – | 1 µM (active)
COc1c2c(cc3c1OCO3)CCN(C)C2 | 20.3% [at 25.6 µM] (inactive) | –
